The record followed here is ChEMBL document CHEMBL4513216, “Probing the Open Global Health Chemical Diversity Library for Multistage-Active Starting Points for Next-Generation Antimalarials” (ACS Infect Dis, 2020).

Molecules are shown by their SMILES. About 2,700 (4%) of roughly 68,000 compounds showed an effect of 50% or more. This is one part of a sample in which strong results are shown more often than they occur.

The experiment relates to Plasmodium berghei. Kind of experiment: Screen against P. berghei liver stage (PbLuc), transformed with Luciferase, at 2uM. The format is functional, HepG2. The conditions noted are these: tested at 2 uM.
Regarding `CCN(CC)C(CNC(=O)c1ccc(-n2cncn2)cc1)c1ccsc1` (centres undefined), the INHIBITION was -12.13%. The figure for `COc1cccc(S(=O)(=O)NC(=O)COc2c(C)cccc2C)c1` is 60.31%; for `Cc1nc(N2CCN(C(=O)C3CC3)CC2)c2c(n1)c(C)nn2C` it is 51.57%. On to `CCC[C@@H](NC(N)=O)C(=O)N1Cc2ccccc2-c2ccccc2C1`, for which the INHIBITION is listed as -9.87%. The figure for `Cc1cccc(CN2CCN(C(=O)c3cnc(C)[nH]c3=O)CC2)c1` is 43.15%; for `O=C(CCNCc1cccc2c1OCCCO2)NC1CCCC1` it is -42.54%; for `O=C1NCCCc2c1oc1ccc(O)c(CN3CCOCC3)c21` it is 10.49%. Next, `COC(=O)CNC(=O)c1c(-n2cnnn2)sc2c1CCCC2`: 17.26%; `CCC1=N[C@@]2(CC[C@@H]3CN(Cc4ccc(F)cc4)C[C@@H]32)C(=O)N1C`: -22.23%. The figure for `COCC1CN(C(=O)c2ccnnc2)Cc2c1cnn2C` (centres undefined) is 6.57%; for `CCN(CC(=O)NCc1nc(C2CC2)no1)Cc1ccc(Cl)cc1` it is -37.68%; for `CCc1ccc(CC)c(NCc2cnc(N3CCOCC3)nc2)c1` it is -64.63%.

As for `CN(CCCOc1ccccc1Cl)C(=O)CN1C(=O)CCNC1=O`, the INHIBITION turned out to be 27.67%.

As for `Cc1ccc(S(=O)(=O)NC(=O)C2(c3ccc(F)cc3)CCC2)c(C)c1`, the INHIBITION stood at -2.2%.

Take `Cc1ccc(C(=O)N2CCc3ncc(Cn4cccn4)n3CC2)cn1`: the INHIBITION was 16.43%. The figure for `O=C(O)c1ccc(CC2CCN(Cc3ccc(-c4cc[nH]n4)o3)C2)cc1` (centres undefined) is 16.93%. Next, `O=C1NCCN1C1CCCN(Cc2coc(-c3ccc(F)cc3)n2)C1` (centres undefined): 60.21%.

Consider `CNC(=O)COc1cccc(CNC(=O)c2c(C)noc2C)c1`, for which the INHIBITION turned out to be 24.36%.

Turning to `CC(=O)c1c(C)nn(S(=O)(=O)c2ccc(F)cc2)c1C`, the INHIBITION is 16.13%. With `O=C(CN1CCCC1CC(=O)c1ccccc1)NCc1ccccn1` (centres undefined), the INHIBITION was found to be -47.19%. The figure for `COc1cccc(NC(=O)C(C)Cn2cc(Cl)cn2)c1` (centres undefined) is 36.45%.

`Cc1nnc(SCCC(=O)N(C)Cc2c(F)cccc2Cl)[nH]1`: the INHIBITION was found to be 21.97%. Take `Cn1nc2c(cc1=O)CN(Cc1coc(-c3ccccc3)n1)CC2`: the INHIBITION is 17.31%. Take `COc1ccc(NC(=O)c2ccccc2NCc2ncnn2C)cc1`: the INHIBITION was -25.35%. Next, `Fc1ccccc1-c1nnn(CCCc2nn[nH]n2)n1`: -1.29%; `O=C(CC1CCN(c2cccnn2)CC1)Nc1cccnc1`: 50.17%. As to `COc1ccc2c(c1)CCN2Cc1nc2c(cnn2C)c(=O)[nH]1`, the INHIBITION was determined as 52.17%.

Take `COc1cc(OCC(=O)NCCc2ccccc2)cc(OC)c1OC`: the INHIBITION is given as 28.85%. Next, `Cc1nc(C2CCCN2C(=O)c2ccc(F)cc2)ncc1C(N)=O` (centres undefined): 21.33%; `CCc1ncc2c(n1)CN(Cc1nnc(C)o1)CC2`: 59.18%; `CC(=O)N1CCC(CCNC(C)Cc2ccc(F)cc2)CC1` (centres undefined): 63.1%. Next, `CCCNC(=O)c1cc(C2CCCN(Cc3ccccn3)C2)no1` (centres undefined): 72.41%; `COCCN(CCOC)c1ncccc1I`: 38.1%. With `CCc1ccc(O)c(C(=O)N2CCN(CC(=O)N(CC)CC)CC2)c1`, the INHIBITION is -19.78%. The figure for `O=C(c1cccnc1)N1CCC2(CC1)CN(c1ccccn1)CCO2` is -1.81%; for `CCC(C)c1noc(C2CCN(C(=O)c3cccs3)CC2)n1` (centres undefined) it is -50.86%; for `CN1CCCC(N2CCN(c3cc(C(F)(F)F)ccn3)CC2)C1` (centres undefined) it is -3.43%. The figure for `CC1Oc2c(cccc2C(=O)N2CCN(CC(C)(C)O)CC2)NC1=O` (centres undefined) is -34.12%. `COc1ccc(OCCN(C)S(=O)(=O)c2cnn(C)c2)cc1`: the INHIBITION came out at 83.12%.

For `Cc1oc(C(C)C)cc1C(=O)N1CCN(c2cnn(C)c(=O)c2)CC1`, the INHIBITION was determined as 86.36%.

On to `CC(C)c1ccc(OCCC(=O)N2CCCC(C(N)=O)C2)cc1` (centres undefined), for which the INHIBITION was found to be 52.47%.

With `CC(O)CNC(=O)c1nc(Cc2c(Cl)cccc2Cl)no1` (centres undefined), the INHIBITION was 20.71%. The figure for `COc1ccnc(C(=O)N2CCCC(c3noc(C)n3)C2)c1` (centres undefined) is 11.71%.

`CCNC(=O)CNC(=O)c1nc(C2CC2)n(-c2ccccc2Cl)n1`: the INHIBITION is listed as 13.01%. For the compound `Cc1cnn(C2CN(CCOc3ccccc3C#N)C2)c1`, the INHIBITION is listed as -21.72%.

In the case of `COc1ccc(C2CCCN2S(=O)(=O)c2cc(F)ccc2F)cc1` (centres undefined), the INHIBITION came to 7.24%. Next, `Cn1cncc1C(=O)N1C[C@@H]2CCN(c3cnccn3)C[C@@H]2C1`: 5.44%; `CC(=O)N1CCCC1C(=O)NCCOc1cccc(F)c1` (centres undefined): 16.25%; `Cc1cccnc1CN1CCN(C(=O)CCn2ccc(=O)[nH]c2=O)CC1`: 35.88%. The figure for `CNC(=O)C(NC(=O)c1nccn2ccnc12)c1ccc(F)c(F)c1` (centres undefined) is 29.53%.

Take `O=C1C(NS(=O)(=O)c2cccc(F)c2)CCN1Cc1ccccc1` (centres undefined): the INHIBITION is listed as 54.29%. The figure for `OC1(c2ccccc2F)CCN(Cc2ccccc2N2CCCC2)CC1` is 14.73%; for `CN(C)c1ncccc1C(=O)N1CCCC1Cn1cccn1` (centres undefined) it is 7.13%.

For `COc1ccc(F)c(CN2CCCC(O)(CNCc3ccoc3)C2=O)c1` (centres undefined), the INHIBITION was -11.8%. Next, `Cc1nc(C)n(C2CCCN(C(=O)c3ccc4c(c3)COC4)C2)n1` (centres undefined): 2.08%; `CCC(O)CN1CCN(C(=O)c2cc(Cl)cc3cccnc23)CC1` (centres undefined): -28.58%. On to `Cc1ccc([C@@]2(O)CC[C@@H]3CN(S(=O)(=O)c4cn(C)nc4C)C[C@@H]32)cc1`, for which the INHIBITION is 55.74%.

On to `CCCS(=O)(=O)N1C[C@@H]2CN(Cc3ccoc3)CCO[C@@H]2C1`, for which the INHIBITION is given as 33.4%. The figure for `COc1ccc(C2CCN(Cc3cscn3)CC2)cc1` is 56.84%; for `CC(NC(=O)NCCn1ccnc1)c1ccc2c(c1)OCCCO2` (centres undefined) it is -16.99%. The figure for `CCC[C@@H]1CN(Cc2c[nH]c(CC3CCCC3)n2)C[C@H]1C(=O)O` is 5.93%; for `CN1CCC(n2nc(Cc3cccs3)nc2-c2ccncc2)CC1` it is 21.97%; for `COC[C@]12COC[C@H]1CN(C(=O)C1CC(F)(F)C1)C2` it is -22.65%. The figure for `CCN(C)c1ncnc2c1CCN(Cc1ccc(OC)cc1)CC2` is 7.86%; for `COc1c(CNCCC(=O)NC2CCCCC2)c(C(C)C)nn1C` it is 64.16%; for `COCCNCc1cc2ccc(C)c(C)c2[nH]c1=O` it is -21.9%. As for `CC(C)NC1CCc2c(ccc(=O)n2CCN2CCOCC2)C1` (centres undefined), the INHIBITION is listed as -21.78%. Next, `COc1ccc(F)c(F)c1CN1CCC2(CC1)[C@H](O)C[C@@H]2OCCN`: 57.75%; `Cc1ccn(CCC(=O)NCc2ccc(C)o2)n1`: 19.49%. The figure for `Cc1cnc(C)c(N2CCN(CC3CCCO3)CC2)n1` (centres undefined) is -18.84%; for `COC(=O)C1CCCN1C(=O)c1ccc(Br)cc1F` (centres undefined) it is 61.96%.

As for `CN(Cc1nc2ccccc2[nH]1)C(=O)CN(C)c1ccccc1`, the INHIBITION was -20.08%.

In the case of `O=S(=O)(NCCCn1cncn1)c1ccc2c(c1)CCC2`, the INHIBITION is on record as 54.99%. Next, `Cc1cnc(CN2CCOC(CNc3cccnn3)C2)cn1` (centres undefined): 18.31%.
